Measurements as given in the supplement of paper PMC6555819.

What was measured:
Experiment in all cases: PBM binding z-score (relative to random genomic background probes); higher = stronger binding; sequences stand for … in GC…GCGATTGACAGCGTAGAATGAAGG
[1] = test system: FXR:RXRa (NR concentration 270 nM, RXRa partner concentration 90 nM)
Outline: (§1)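 Ligand-free nuclear receptor dimers were bound for 1 h to custom Agilent 4×180K protein-binding microarrays. Detection used antibodies against each partner (one per run). Binding z-scores rest on regression-normalized fluorescence, with random background probes as the reference.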

[2] = test system: LXRa:RXRa (NR concentration 270 nM, RXRa partner concentration 90 nM)
Outline: as §1

[3] = test system: LXRa homodimer (NR concentration 270 nM)
Outline: as §1

[4] = test system: LXRb:RXRa (NR concentration 270 nM, RXRa partner concentration 90 nM)
Outline: as §1

[5] = test system: LXRb homodimer (NR concentration 270 nM)
Outline: as §1

[6] = test system: PPARa:RXRa (NR concentration 270 nM, RXRa partner concentration 90 nM)
Outline: as §1

[7] = test system: PPARg:RXRa (NR concentration 180 nM, RXRa partner concentration 90 nM)
Outline: as §1

[8] = test system: PPARg:RXRa 270nM:90nM, anti-RXR (NR concentration 270 nM, RXRa partner concentration 90 nM)
Outline: as §1

[9] = test system: PPARg:RXRa 30nM:10nM, anti-RXR (NR concentration 30 nM, RXRa partner concentration 10 nM)
Outline: as §1

[10] = test system: PPARg:RXRa 90nM:30nM, anti-RXR (NR concentration 90 nM, RXRa partner concentration 30 nM)
Outline: as §1

[11] = test system: PPARg:RXRa DBDmut IVT, anti-RXR (DBD mutation: RXRa K156A/R161A, NR concentration 270 nM, RXRa partner concentration 90 nM)
Outline: as §1

[12] = test system: PPARg:RXRa IVT, anti-PPARg (NR concentration 270 nM, RXRa partner concentration 90 nM)
Outline: as §1

[13] = test system: PPARg DBDmut:RXRa IVT, anti-PPARg (DBD mutation: PPARg1 K132A/R137A, NR concentration 270 nM, RXRa partner concentration 90 nM)
Outline: as §1

[14] = test system: PPARg DBDmut IVT, anti-PPARg (DBD mutation: PPARg1 K132A/R137A, NR concentration 270 nM)
Outline: as §1

[15] = test system: PPARg homodimer (NR concentration 180 nM)
Outline: as §1

[16] = test system: PXR:RXRa (NR concentration 270 nM, RXRa partner concentration 90 nM)
Outline: as §1

[17] = test system: PXR homodimer (NR concentration 270 nM)
Outline: as §1

[18] = test system: RARa:RXR (NR concentration 270 nM, RXRa partner concentration 90 nM)
Outline: as §1

[19] = test system: RARa homodimer (NR concentration 270 nM)
Outline: as §1

[20] = test system: RARb:RXRa (NR concentration 270 nM, RXRa partner concentration 90 nM)
Outline: as §1

| Sequence | PBM binding z-score [1] | PBM binding z-score [2] | PBM binding z-score [3] | PBM binding z-score [4] | PBM binding z-score [5] | PBM binding z-score [6] | PBM binding z-score [7] | PBM binding z-score [8] | PBM binding z-score [9] | PBM binding z-score [10] | PBM binding z-score [11] | PBM binding z-score [12] | PBM binding z-score [13] | PBM binding z-score [14] | PBM binding z-score [15] | PBM binding z-score [16] | PBM binding z-score [17] | PBM binding z-score [18] | PBM binding z-score [19] | PBM binding z-score [20] |
| --- | --- | --- | --- | --- | --- | --- | --- | --- | --- | --- | --- | --- | --- | --- | --- | --- | --- | --- | --- | --- |
| TCGAGTAGGTTAGTCGGTGCATTCAGCCAACATA | -0.341 | -0.428 | -0.522 | -0.341 | -1.16 | 0.254 | -0.329 | 0.678 | 1.05 | 0.958 | 1.78 | 1.93 | -0.29 | -0.55 | 0.152 | 0.147 | -0.142 | 0.0978 | 0.0806 | -0.085 |
| ACAGACAGGTGATGAAGGTAACGCAGGCTATCAT | -0.062 | -0.206 | -0.481 | -0.283 | -0.516 | -0.00302 | 0.871 | 0.114 | -0.0221 | 0.00481 | -0.0406 | 0.365 | -0.0492 | 0.0429 | -0.243 | -0.376 | 0.103 | -0.27 | -0.271 | 0.179 |
| CTCGAAAGGTCGTGCTCAGGTGATTATACCAAAC | 4.98 | 4.19 | 0.561 | 3.64 | 0.429 | 4.83 | 2.63 | 3.52 | 0.939 | 2.35 | 0.733 | 1.72 | 1.57 | 0.403 | 2.1 | 3.55 | 0.276 | 4.32 | 0.268 | 3.86 |
| TCAGGCAGGTGAAGGTAACTCAGGTACGCAGTCG | 0.263 | 1.12 | -0.208 | 0.558 | -0.936 | 0.851 | 0.226 | 1.2 | 2.13 | 1.73 | 1.55 | 1.14 | -0.774 | -0.917 | 0.554 | 0.0794 | -0.029 | 0.355 | -0.103 | 0.92 |
| GCATATGGGTAATACAAGGTGAAAGTCCGATTGT | 0.428 | 1.27 | 0.16 | 0.226 | -0.552 | 1.46 | 0.928 | 1.03 | 0.412 | 0.777 | 3.34 | 2.47 | 0.702 | 0.516 | 0.3 | 0.344 | 0.0703 | 1.08 | 0.617 | 0.416 |
| CCTATTAGTTGACCATAAGCGCAACCGAAGCTCG | 0.497 | 0.827 | 0.899 | 1.04 | 1.41 | 0.528 | 0.326 | 0.456 | 0.0964 | 0.123 | 0.822 | 0.118 | 1.15 | 0.388 | 2.28 | 0.436 | 1.11 | 0.706 | 2.45 | 0.701 |
| TGAATGAGGTTATAAGATCAGGGTACGTTGCAAA | 1.46 | 1.39 | 0.0526 | 1.44 | 0.315 | 2.72 | 1.53 | 1.96 | 0.789 | 1.23 | 0.889 | 1.69 | 1.22 | 0.612 | 0.135 | 1.17 | 0.33 | 1.74 | 0.229 | 1.27 |
